According to the supplement of paper PMC10849652:
Of roughly 8,800 targets only a part is listed; those with a hit were picked by preference. About 0.5% of all pairs of compound and target were hits.

Assays:
Assay in all cases: log2 fold change, soluble protein after heating vs DMSO (PISA); higher = thermal stabilisation; K562 lysate, 10 uM; active = over 0.2 and 3.5 SD of the protein, either way, in both replicates (recomputed)
[1] = compound: C1=CC=C(C=C1)[C@H](COC2=CC3=C(C=C2)NC(=O)N3)NC(=O)C4=CC=CN(C4=O)CC5=CC(=C(C=C5)F)F
Summary of the method: (§1)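 A 30 min treatment with 10 μM compound was applied to crude K562 extract at 1 mg/mL protein in PBS pH 7.4 with 1 mM MgCl2. Heating for 3 min spanned 48°C-58°C, after which aliquots were pooled, adjusted to 0.5% NP-40 at 4°C and spun at 21,000xg for 90 min. TMTpro 16plex LC-MS/MS of the supernatant, with channel sums equalised, gave values recorded as log-two fold change in thermal stability against solvent controls, from duplicates.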

[2] = compound: CC1=C(SC2=C1C(=N[C@H](C3=NN=C(N32)C)CC(=O)N)C4=CC=C(C=C4)Cl)C
Summary of the method: as §1

[3] = compound: CC1=C2C(=CC=C1)N=C(N(C2=O)C3=CC=CC=C3C)CN4C=NC5=C(N=CN=C54)N
Summary of the method: as §1

[4] = compound: Cc1sc2c(c1C)C(c1ccc(Cl)cc1)=N[C@@H](CC(=O)OC(C)(C)C)c1nnc(C)n1-2
Summary of the method: as §1

[5] = compound: c1ccc([C@@H]2C[C@H]2NC2CCNCC2)cc1
Summary of the method: as §1

Measured: log2 fold change

VPS11 (UniProt Q9H270)
Sequence of UniProt Q9H270 (Q9H270 whole entry, looked up): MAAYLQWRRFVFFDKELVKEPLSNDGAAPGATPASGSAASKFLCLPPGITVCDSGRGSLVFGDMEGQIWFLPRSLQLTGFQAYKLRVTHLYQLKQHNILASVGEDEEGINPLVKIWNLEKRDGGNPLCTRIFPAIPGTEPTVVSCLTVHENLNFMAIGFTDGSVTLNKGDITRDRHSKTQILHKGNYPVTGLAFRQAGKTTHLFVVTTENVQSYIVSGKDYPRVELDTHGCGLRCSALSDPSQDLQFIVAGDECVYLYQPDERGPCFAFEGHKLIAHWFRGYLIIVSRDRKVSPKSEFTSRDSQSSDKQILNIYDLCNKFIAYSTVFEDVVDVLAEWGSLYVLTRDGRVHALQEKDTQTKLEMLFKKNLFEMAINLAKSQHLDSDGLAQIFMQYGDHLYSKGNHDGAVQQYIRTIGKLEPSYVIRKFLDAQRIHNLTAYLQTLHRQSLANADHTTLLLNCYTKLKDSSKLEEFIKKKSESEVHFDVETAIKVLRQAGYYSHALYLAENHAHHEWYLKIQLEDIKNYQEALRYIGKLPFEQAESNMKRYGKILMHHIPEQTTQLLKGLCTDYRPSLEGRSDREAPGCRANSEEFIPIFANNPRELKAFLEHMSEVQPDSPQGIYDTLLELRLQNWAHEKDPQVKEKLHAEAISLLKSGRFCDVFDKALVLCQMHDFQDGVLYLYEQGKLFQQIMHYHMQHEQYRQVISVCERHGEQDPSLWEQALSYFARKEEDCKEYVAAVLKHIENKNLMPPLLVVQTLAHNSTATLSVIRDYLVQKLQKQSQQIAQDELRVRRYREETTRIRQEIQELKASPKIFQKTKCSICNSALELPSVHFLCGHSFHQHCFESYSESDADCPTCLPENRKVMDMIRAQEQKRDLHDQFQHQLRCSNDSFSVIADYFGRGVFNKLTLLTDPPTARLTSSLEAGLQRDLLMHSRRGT
inactive: [1] -0.018 | [2] -0.001 | [3] 0.044 | [4] 0.048 | [5] 0.029

VTN (UniProt P04004)
Sequence of UniProt P04004 (P04004 whole entry, looked up): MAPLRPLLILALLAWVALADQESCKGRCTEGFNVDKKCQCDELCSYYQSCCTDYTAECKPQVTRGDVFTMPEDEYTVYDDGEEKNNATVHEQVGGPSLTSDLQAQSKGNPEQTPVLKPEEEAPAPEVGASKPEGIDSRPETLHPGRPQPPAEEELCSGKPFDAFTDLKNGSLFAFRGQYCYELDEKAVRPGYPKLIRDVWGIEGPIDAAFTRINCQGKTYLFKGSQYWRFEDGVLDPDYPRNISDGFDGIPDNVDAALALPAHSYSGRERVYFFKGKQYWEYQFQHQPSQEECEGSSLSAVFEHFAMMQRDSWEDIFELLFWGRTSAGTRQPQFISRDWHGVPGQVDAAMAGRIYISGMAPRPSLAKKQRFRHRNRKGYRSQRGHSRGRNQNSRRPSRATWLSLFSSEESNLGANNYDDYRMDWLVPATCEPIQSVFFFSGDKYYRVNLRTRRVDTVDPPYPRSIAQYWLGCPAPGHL
inactive: [1] -0.009 | [2] -0.039 | [3] -0.094 | [4] -0.053 | [5] -0.222

WIPI1 (UniProt Q5MNZ9)
Sequence of UniProt Q5MNZ9 (Q5MNZ9 whole entry, looked up): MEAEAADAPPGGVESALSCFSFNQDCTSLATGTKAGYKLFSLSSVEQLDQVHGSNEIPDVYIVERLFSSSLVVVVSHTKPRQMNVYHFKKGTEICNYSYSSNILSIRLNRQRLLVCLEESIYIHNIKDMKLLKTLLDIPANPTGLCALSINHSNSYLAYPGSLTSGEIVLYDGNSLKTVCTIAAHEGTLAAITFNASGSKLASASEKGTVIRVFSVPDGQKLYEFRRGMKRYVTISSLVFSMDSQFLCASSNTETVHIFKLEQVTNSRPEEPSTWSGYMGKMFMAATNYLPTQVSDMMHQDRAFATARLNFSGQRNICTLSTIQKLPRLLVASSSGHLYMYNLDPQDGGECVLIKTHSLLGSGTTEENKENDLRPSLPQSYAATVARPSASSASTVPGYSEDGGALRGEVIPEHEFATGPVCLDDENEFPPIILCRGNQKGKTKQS
inactive: [1] 0.094 | [2] 0.023 | [4] 0.035 | [5] -0.031
